Assay results published in PubChem BioAssay.
“And” between values parts separate entries of the source, which are not always exact repeats. Equal entries are not always repeated. The source made the active and inactive calls.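 The calls were made as follows, unless noted: active = percent response above 42, roughly 3 SD of non-fluorescent test compounds; inactive = the rest.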 Peptide text beside a SMILES is read from it.

Target: Beta-adrenergic receptor kinase 1 (Homo sapiens) (UniProt P25098)
Assay: GRK2 binders displacing RNA aptamer, biochemical, validation, human GRK2, bead flow cytometry (AID 488806;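 active = aptamer binding inhibition above 30%, about 3 SD of noise from non-fluorescent compounds; inactive = inhibition at or below 30%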)
Conditions: bead-bound GRK2, FAM-aptamer displacement, at 10 µM, active compounds read high

Chain of Beta-adrenergic receptor kinase 1 (Homo sapiens) (P25098 whole entry, looked up): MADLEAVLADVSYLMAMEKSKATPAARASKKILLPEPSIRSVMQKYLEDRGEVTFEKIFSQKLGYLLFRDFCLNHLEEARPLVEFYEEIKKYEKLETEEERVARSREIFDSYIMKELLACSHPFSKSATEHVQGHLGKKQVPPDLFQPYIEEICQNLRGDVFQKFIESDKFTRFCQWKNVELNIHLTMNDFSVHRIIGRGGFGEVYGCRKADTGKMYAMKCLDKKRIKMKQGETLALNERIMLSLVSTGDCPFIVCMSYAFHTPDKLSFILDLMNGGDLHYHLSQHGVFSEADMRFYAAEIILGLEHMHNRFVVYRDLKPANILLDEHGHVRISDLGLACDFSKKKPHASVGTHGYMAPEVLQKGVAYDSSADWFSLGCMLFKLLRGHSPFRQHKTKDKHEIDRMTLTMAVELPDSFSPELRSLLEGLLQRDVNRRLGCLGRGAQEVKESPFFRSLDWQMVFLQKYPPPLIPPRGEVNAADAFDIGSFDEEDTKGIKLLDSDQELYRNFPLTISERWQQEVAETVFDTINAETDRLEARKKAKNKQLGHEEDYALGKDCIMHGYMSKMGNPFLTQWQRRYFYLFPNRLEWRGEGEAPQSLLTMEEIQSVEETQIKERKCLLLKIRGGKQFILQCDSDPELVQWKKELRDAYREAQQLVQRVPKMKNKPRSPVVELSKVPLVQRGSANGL

Structure (SMILES) | aptamer binding inhibition
CC(C)(C)OC(=O)N1CC(O)CC1C(=O)OCC(=O)c1ccc(Cl)cc1 (stereo not drawn) | 0% (inactive)
O=C(O)c1ccc(OCCn2ccnc2)cc1 | -2% (inactive)
CCOc1ccc2ccccc2c1CNc1nnnn1C | 3% (inactive)
COc1ccccc1N1C(=O)C2CC(C)=C(C)CC2C1=O (stereo not drawn) | 11% (inactive)
Cc1coc2c1c(C)cc1oc(=O)c(Cc3ccccc3)c(C)c12 | -1% (inactive)
COc1cc2c3c(c1)C(C)CC(C)(C)N3C(=O)C2=O (stereo not drawn) | 89% (active)
NS(=O)(=O)c1cc2c(cc1Cl)NCNS2(=O)=O | -2% (inactive)
O=C(O)C1Cc2ccccc2CN1S(=O)(=O)c1ccccc1 (stereo not drawn) | 4% (inactive)
COc1cccc(C2CC(=O)C3=C(C2)Nc2ccccc2N(C(=O)CCC(=O)O)C3c2ccc(F)cc2)c1 (stereo not drawn) | 4% (inactive)
CCC(C(=O)Nc1ccc2c(c1)OCCO2)c1ccccc1 (stereo not drawn) | -1% (inactive)
COc1ccc(C2C(C(=O)c3ccco3)=C(O)C(=O)N2CC2CCCO2)cc1 (stereo not drawn) | 3% (inactive)
C=CCNC(=O)c1ccc(-c2cccc([N+](=O)[O-])c2)o1 | 3% (inactive)
CC12CCC(C(=O)N(CCC#N)CCC#N)(CC1=O)C2(C)C (stereo not drawn) | 3% (inactive)
CC(=O)c1c(C)c(C)c2n1CCn1c(C)ccc1-2 | 0% (inactive)
COc1cc2cc(C)nc(Cc3cccc4ccccc34)c2cc1OC | 3% (inactive)
Cc1oc2cc(O)cc(O)c2c(=O)c1-c1ccc2c(c1)OCCCO2 | 3% (inactive)
O=CNC1CCCc2c1[nH]c1ccc(Cl)cc21 (stereo not drawn) | 2% (inactive)
COc1ccc2cc(C3(C)NC(=O)NC3=O)ccc2c1 (stereo not drawn) | 2% (inactive)
CC1(C)CC(=O)c2c(nc3ccccc3c2N)C1 | 0% (inactive)
Cc1ccccc1C(=O)Oc1ccc(Sc2ccc(O)cc2)cc1 | 0% (inactive)

Structure (SMILES) | aptamer binding inhibition
O=C(NC1CC1)C1CCN(C2CCN(C(=O)Cc3ccc(F)cc3)CC2)CC1 | -7% (inactive)
CCc1cc(/C(Cc2ccccn2)=N\O)c(O)cc1O | 3% (inactive)
CC(=O)NC(CC(C)C)C(=O)NC(Cc1ccccc1)C(N)=O (stereo not drawn) (Ac-Leu-Phe-NH2; configuration not given here) | 2% (inactive)
CN(C)c1ccc(C(CN)c2c[nH]c3ccccc23)cc1 (stereo not drawn) | -10% (inactive)
CCn1cc(C(=O)O)c(=O)c2ccc(C)nc21 | -1% (inactive)
CN1[C@@H]2CC(OC(=O)[C@H](CO)c3ccccc3)C[C@H]1[C@@H]1O[C@@H]12 (stereo partly drawn) | -1% (inactive) and 3% (inactive)
CCOc1cc2c3c(c1)C(C)=CC(C)(C)N3C(=O)C2=O | 0% (inactive)
Cc1ccc(C)c(OCCCC(C)(C)C(=O)O)c1 | 4% (inactive)
CC1(C)C(=O)OC(C(=O)c2ccc(Cl)cc2)C(C)(C)C1=O (stereo not drawn) | 2% (inactive)
CC1(CC(=O)Nc2ccccc2)NC(=S)N(c2ccccc2)N1 (stereo not drawn) | 5% (inactive)
COc1cc2c(cc1OC)C(C)=NC1(CCCCC1)C2 | 6% (inactive)
Cc1occc(=O)c1O | 1% (inactive)
COC1CCN(Cc2cn(Cc3ccccc3)nc2-c2cc3ccccc3o2)CC1 | 0% (inactive)
COc1cccc2c(O)cc(=O)n(C)c12 | -1% (inactive)
CCN1C(=O)C(CC(=O)Nc2ccc(F)cc2)N(Cc2ccco2)C1=S (stereo not drawn) | 5% (inactive)
O=C(Cc1ccccc1[N+](=O)[O-])NCc1ccncc1 | 7% (inactive)
O=C1CC2(CCCC2)CC(=O)N1CCCCN1CCN(c2ncccn2)CC1 | 3% (inactive)
CCC(=O)c1ccc(OCc2ccc(C(=O)OC)cc2)cc1 | -1% (inactive)
COc1cccc(NC(=O)C2CC(=O)OC23CCOC(C)(C)C3)c1 (stereo not drawn) | 2% (inactive)

Target: Beta-2 adrenergic receptor (Homo sapiens) (UniProt P07550)
Assay: beta2AR agonists driving receptor internalization, pilot screen, cell-based, FAP fluorogen, flow cytometry, validation set (AID 504459);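 also: agonist-driven loss of surface beta2AR via internalization measured by FAP dye flow cytometry; reference of the scale not given here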
Conditions: Am2.2-beta2AR cells, FAP surface receptor flow cytometry; at 10 µM; active compounds read high

Chain of Beta-2 adrenergic receptor (Homo sapiens) (P07550 whole entry, looked up): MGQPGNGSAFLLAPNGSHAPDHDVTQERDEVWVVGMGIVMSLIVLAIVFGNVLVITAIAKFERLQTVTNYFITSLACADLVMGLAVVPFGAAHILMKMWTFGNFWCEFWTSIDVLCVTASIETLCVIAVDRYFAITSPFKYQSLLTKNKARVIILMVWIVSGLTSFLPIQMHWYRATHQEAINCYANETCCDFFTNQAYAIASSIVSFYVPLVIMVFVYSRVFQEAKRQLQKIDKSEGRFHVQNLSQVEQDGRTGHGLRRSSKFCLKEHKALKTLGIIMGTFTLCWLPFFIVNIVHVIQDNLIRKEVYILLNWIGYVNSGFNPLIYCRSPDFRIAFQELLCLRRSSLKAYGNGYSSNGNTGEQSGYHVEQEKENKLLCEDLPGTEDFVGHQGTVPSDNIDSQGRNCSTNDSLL

Structure (SMILES) | response
CC(C)(C)OC(=O)N1CC(O)CC1C(=O)OCC(=O)c1ccc(Cl)cc1 (stereo not drawn) | -16.2% (inactive)
O=C(O)c1ccc(OCCn2ccnc2)cc1 | -0.04% (inactive)
CCOc1ccc2ccccc2c1CNc1nnnn1C | -8.39% (inactive)
COc1ccccc1N1C(=O)C2CC(C)=C(C)CC2C1=O (stereo not drawn) | 4.23% (inactive)
Cc1coc2c1c(C)cc1oc(=O)c(Cc3ccccc3)c(C)c12 | -0.64% (inactive)
COc1cc2c3c(c1)C(C)CC(C)(C)N3C(=O)C2=O (stereo not drawn) | 2.87% (inactive)
NS(=O)(=O)c1cc2c(cc1Cl)NCNS2(=O)=O | -19.4% (inactive)
O=C(O)C1Cc2ccccc2CN1S(=O)(=O)c1ccccc1 (stereo not drawn) | -23.4% (inactive)
COc1cccc(C2CC(=O)C3=C(C2)Nc2ccccc2N(C(=O)CCC(=O)O)C3c2ccc(F)cc2)c1 (stereo not drawn) | -3.62% (inactive)
CCC(C(=O)Nc1ccc2c(c1)OCCO2)c1ccccc1 (stereo not drawn) | 3.82% (inactive)
COc1ccc(C2C(C(=O)c3ccco3)=C(O)C(=O)N2CC2CCCO2)cc1 (stereo not drawn) | -3.98% (inactive)
C=CCNC(=O)c1ccc(-c2cccc([N+](=O)[O-])c2)o1 | 9.11% (inactive)
CC12CCC(C(=O)N(CCC#N)CCC#N)(CC1=O)C2(C)C (stereo not drawn) | -1.84% (inactive)
CC(=O)c1c(C)c(C)c2n1CCn1c(C)ccc1-2 | -22.4% (inactive)
COc1cc2cc(C)nc(Cc3cccc4ccccc34)c2cc1OC | 9.84% (inactive)
Cc1oc2cc(O)cc(O)c2c(=O)c1-c1ccc2c(c1)OCCCO2 | 5% (inactive)
O=CNC1CCCc2c1[nH]c1ccc(Cl)cc21 (stereo not drawn) | 3.11% (inactive)
COc1ccc2cc(C3(C)NC(=O)NC3=O)ccc2c1 (stereo not drawn) | 2.16% (inactive)
CC1(C)CC(=O)c2c(nc3ccccc3c2N)C1 | -12.4% (inactive)
Cc1ccccc1C(=O)Oc1ccc(Sc2ccc(O)cc2)cc1 | -4.72% (inactive)

Structure (SMILES) | response
O=C(NC1CC1)C1CCN(C2CCN(C(=O)Cc3ccc(F)cc3)CC2)CC1 | -2.98% (inactive)
CCc1cc(/C(Cc2ccccn2)=N\O)c(O)cc1O | 10.8% (inactive)
CC(=O)NC(CC(C)C)C(=O)NC(Cc1ccccc1)C(N)=O (stereo not drawn) (Ac-Leu-Phe-NH2; configuration not given here) | 4.73% (inactive)
CN(C)c1ccc(C(CN)c2c[nH]c3ccccc23)cc1 (stereo not drawn) | 4.69% (inactive)
CCn1cc(C(=O)O)c(=O)c2ccc(C)nc21 | 3.04% (inactive)
CN1[C@@H]2CC(OC(=O)[C@H](CO)c3ccccc3)C[C@H]1[C@@H]1O[C@@H]12 (stereo partly drawn) | -2.34% (inactive) and -12.4% (inactive)
CCOc1cc2c3c(c1)C(C)=CC(C)(C)N3C(=O)C2=O | 23% (inactive)
Cc1ccc(C)c(OCCCC(C)(C)C(=O)O)c1 | -7.3% (inactive)
CC1(C)C(=O)OC(C(=O)c2ccc(Cl)cc2)C(C)(C)C1=O (stereo not drawn) | -5.23% (inactive)
CC1(CC(=O)Nc2ccccc2)NC(=S)N(c2ccccc2)N1 (stereo not drawn) | -7.2% (inactive)
COc1cc2c(cc1OC)C(C)=NC1(CCCCC1)C2 | -21.7% (inactive)
Cc1occc(=O)c1O | -9.02% (inactive)
COC1CCN(Cc2cn(Cc3ccccc3)nc2-c2cc3ccccc3o2)CC1 | 8.96% (inactive)
COc1cccc2c(O)cc(=O)n(C)c12 | 5.82% (inactive)
CCN1C(=O)C(CC(=O)Nc2ccc(F)cc2)N(Cc2ccco2)C1=S (stereo not drawn) | -17.8% (inactive)
O=C(Cc1ccccc1[N+](=O)[O-])NCc1ccncc1 | -1.07% (inactive)
O=C1CC2(CCCC2)CC(=O)N1CCCCN1CCN(c2ncccn2)CC1 | -19.5% (inactive)
CCC(=O)c1ccc(OCc2ccc(C(=O)OC)cc2)cc1 | 4.9% (inactive)
COc1cccc(NC(=O)C2CC(=O)OC23CCOC(C)(C)C3)c1 (stereo not drawn) | -4.19% (inactive)
